The list is not random: actives were taken first. Their share in the collection is about 2.5%.
LEDGF integ inh = blocks HIV-1 LEDGF/p75-dependent DNA integration; 370,000 compounds, 0.64% hits; TR-FRET IN-LEDGF/p75 DNA integration, Eu/Cy5; inhibition, % at 3.7 µM; AID 743269;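 active means inhibition above the screen-wide mean plus 3 SD, cut at about 13% in these data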;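 further: signal is the Cy5 over europium emission ratio at 671 and 618 nm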
MBD2 inh = blocks human MBD2 binding to methylated DNA; AID 686964; TR-FRET, MBD2 binding to methylated oligonucleotide; 370,000 compounds, 0.31% hits; Q9UBB5; inhibition, % at 4.4 µM; in the data active means inhibition above about 13%
PRMT1 inh = PRMT1 (human) inhibition, primary screen. inhibition, % at 2.79 µM. Q99873. 370,000 compounds, 1.3% hits. recombinant PRMT1, activity-based probe fluorescence polarization. AID 652257;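 active means inhibition above about 21% made by adding two undisclosed values, limit read from the data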
Target sequence (Q99873 whole entry, looked up): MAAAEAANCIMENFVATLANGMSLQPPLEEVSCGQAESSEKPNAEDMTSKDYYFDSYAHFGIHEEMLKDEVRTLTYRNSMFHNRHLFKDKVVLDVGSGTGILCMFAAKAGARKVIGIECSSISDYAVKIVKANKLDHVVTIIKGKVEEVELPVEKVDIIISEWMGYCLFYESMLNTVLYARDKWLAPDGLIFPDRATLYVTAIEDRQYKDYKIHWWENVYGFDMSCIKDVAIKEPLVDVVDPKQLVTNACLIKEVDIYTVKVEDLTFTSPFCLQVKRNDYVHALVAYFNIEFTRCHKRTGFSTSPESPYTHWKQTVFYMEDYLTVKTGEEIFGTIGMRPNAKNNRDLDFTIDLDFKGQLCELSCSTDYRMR
UHRF1 MBD2 ctr = human UHRF1 methylated DNA binding inhibitors; AID 687016; UHRF1 binding to methylated oligo, TR-FRET; Q96T88; inhibition, % at 4.4 µM; 370,000 compounds, 0.75% hits;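 further: UHRF1 SRA domain binding a hemimethylated CpG hairpin DNA probe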
UHRF1 DNA bind = counter-screen for MBD2 inhibitors: human UHRF1 methylated DNA binding inhibitors. shares compounds with MBD2 inh. UHRF1 binding to methylated oligonucleotide, TR-FRET. inhibition, % at 4.4 µM. 1,000 compounds, 25% hits;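 further: UHRF1 SRA domain binding a labeled hemimethylated CpG hairpin DNA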
MBD2 confirm = MBD2-DBD methyl-DNA binding inhibition, TR-FRET confirmation. shares compounds with MBD2 inh. 1,000 compounds, 26% hits. inhibition, % at 4.4 µM. TR-FRET MBD2-DBD binding to methylated oligonucleotide; in the data active means inhibition above about 14%
Hits are given with their value. Unless noted, no stated cut-off is given here; in the data, active means inhibition above about 21%; inactive means the rest.

Results for N=c1oc2cc(O)ccc2cc1C(=O)Nc1ccc(Cl)cc1 ?
LEDGF integ inh: inactive; MBD2 inh: 14.2; PRMT1 inh: inactive; UHRF1 MBD2 ctr: inactive; UHRF1 DNA bind: inactive; MBD2 confirm: inactive

How did COc1cccc(C(C)(O)c2nc(-c3ccc(Cl)cc3)cs2)c1 (configuration not stated) do in these assays?
LEDGF integ inh: inactive; MBD2 inh: inactive; PRMT1 inh: inactive; UHRF1 MBD2 ctr: inactive

What do the screens show for `O=C(OCC1OC(n2ncc(=O)[nH]c2=O)C(OC(=O)c2ccccc2)C1OC(=O)c1ccccc1)c1ccccc1` (configuration not stated)?
LEDGF integ inh: inactive; MBD2 inh: 28; PRMT1 inh: inactive; UHRF1 MBD2 ctr: inactive; UHRF1 DNA bind: inactive; MBD2 confirm: inactive

What do the screens show for `COc1cccc(C(=O)/C=C2\Sc3ccccc3N2C)c1`?
LEDGF integ inh: inactive; MBD2 inh: inactive; PRMT1 inh: inactive; UHRF1 MBD2 ctr: inactive

What do the screens show for `Cc1cc(C)c(Cn2c(=O)[nH][nH]c2=O)cc1Cn1c(=O)[nH][nH]c1=O`?
LEDGF integ inh: inactive; MBD2 inh: inactive; PRMT1 inh: inactive; UHRF1 MBD2 ctr: inactive

Results for Cc1ccc(-n2c(N)c(C#N)c(-c3ccccc3)c(C#N)c2=O)cc1 ?
LEDGF integ inh: inactive; MBD2 inh: inactive; PRMT1 inh: inactive; UHRF1 MBD2 ctr: inactive

How did Cc1c(C(=O)N2CCC2(C)C(=O)O)oc2ccccc12 (configuration not stated) do in these assays?
LEDGF integ inh: inactive; MBD2 inh: inactive; PRMT1 inh: inactive; UHRF1 MBD2 ctr: inactive

Results for COc1cc2c(cc1NC(=O)COC(=O)Cn1cnc3ccccc31)oc1ccccc12 ?
LEDGF integ inh: inactive; MBD2 inh: 18.6; PRMT1 inh: inactive; UHRF1 MBD2 ctr: inactive; UHRF1 DNA bind: inactive; MBD2 confirm: inactive

Results for CCOC(=O)Nc1nc(-c2ccc(Cl)cc2Cl)cs1 ?
LEDGF integ inh: inactive; MBD2 inh: 13; PRMT1 inh: inactive; UHRF1 MBD2 ctr: inactive; UHRF1 DNA bind: 26; MBD2 confirm: inactive

What do the screens show for `O=C(CSc1cccc[n+]1[O-])Nc1cc([N+](=O)[O-])ccc1Cl`?
LEDGF integ inh: inactive; MBD2 inh: 13.4; PRMT1 inh: inactive; UHRF1 MBD2 ctr: inactive; UHRF1 DNA bind: inactive; MBD2 confirm: inactive

Results for O=C1OCC(c2ccccc2)=C1c1ccccc1 ?
LEDGF integ inh: inactive; MBD2 inh: 22; PRMT1 inh: inactive; UHRF1 MBD2 ctr: 21; UHRF1 DNA bind: 36; MBD2 confirm: 38

What do the screens show for `COc1ccccc1-n1ccnc(SCC(=O)NCc2ccccc2Cl)c1=O`?
LEDGF integ inh: inactive; MBD2 inh: inactive; PRMT1 inh: inactive; UHRF1 MBD2 ctr: inactive

What do the screens show for `CCc1ccc(CN(C)C(=O)C2CCC(=O)N(Cc3ccccn3)C2)cc1` (configuration not stated)?
LEDGF integ inh: inactive; MBD2 inh: inactive; PRMT1 inh: inactive; UHRF1 MBD2 ctr: inactive

What do the screens show for `COCCCNc1nc2cc(OC)c(OC)cc2c2nc(-c3ccccc3)nn12`?
LEDGF integ inh: inactive; MBD2 inh: inactive; PRMT1 inh: inactive; UHRF1 MBD2 ctr: inactive

Results for O=C(Cc1coc2cc3c(cc12)CCC3)OCc1cc(=O)n2c(n1)sc1ccccc12 ?
LEDGF integ inh: inactive; MBD2 inh: 16.3; PRMT1 inh: inactive; UHRF1 MBD2 ctr: inactive; UHRF1 DNA bind: inactive; MBD2 confirm: 14.1

What do the screens show for `COc1cc(OC)cc(-c2noc([C@@H]3O[C@H](CO)[C@H](O)[C@H](O)[C@H]3O)n2)c1`?
LEDGF integ inh: inactive; MBD2 inh: inactive; PRMT1 inh: inactive; UHRF1 MBD2 ctr: inactive

How did CC(=O)Nc1c2c(nn1-c1ccc(C)cc1)CS(=O)(=O)C2 do in these assays?
LEDGF integ inh: inactive; MBD2 inh: 70.2; PRMT1 inh: inactive; UHRF1 MBD2 ctr: inactive; UHRF1 DNA bind: inactive; MBD2 confirm: inactive

How did COc1ccc(C(=O)OCC(=O)c2c[nH]c3ccccc23)cc1OC do in these assays?
LEDGF integ inh: inactive; MBD2 inh: 14.0; PRMT1 inh: inactive; UHRF1 MBD2 ctr: 21.8; UHRF1 DNA bind: inactive; MBD2 confirm: inactive
